Assays:
Settings in all cases: concentration: 1 μM, replicates: in singlicate; n = 1
[1] = tested on: T1, IKK-alpha
T1 construct: gene CHUK

[2] = tested on: T2, IKK-beta
T2 construct: gene IKBKB

[3] = tested on: T3, IKK-epsilon
T3 construct: gene IKBKE

[4] = tested on: INSRR
[5] = tested on: INSR
[6] = tested on: IRAK1
[7] = tested on: IRAK3
[8] = tested on: IRAK4
[9] = tested on: ITK
[10] = tested on: JAK1(JH1domain-catalytic)
[11] = tested on: JAK1(JH2domain-pseudokinase)
[12] = tested on: JAK2(JH1domain-catalytic)
[13] = tested on: JAK3(JH1domain-catalytic)
[14] = tested on: T4, JNK1
T4 construct: gene MAPK8

[15] = tested on: T5, JNK2
T5 construct: gene MAPK9

[16] = tested on: T6, JNK3
T6 construct: gene MAPK10

[17] = tested on: KIT-autoinhibited
[18] = tested on: KIT
[19] = tested on: LATS1
[20] = tested on: LATS2
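Note: KINOMEscan kinase panel screen.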

Structure (SMILES)	%Inh [1]	%Inh [2]	%Inh [3]	%Inh [4]	%Inh [5]	%Inh [6]	%Inh [7]	%Inh [8]	%Inh [9]	%Inh [10]	%Inh [11]	%Inh [12]	%Inh [13]	%Inh [14]	%Inh [15]	%Inh [16]	%Inh [17]	%Inh [18]	%Inh [19]	%Inh [20]
COc1cccc(NC(=O)NCCNc2ccnc(Nc3ccc(F)cc3)n2)c1 [GSK1379879]	0%	0%	0%	0%	0%	25%	14%	21%	6%	23%	0%	22%	0%	25%	17%	13%	0%	46%	0%	0%
COC(=O)Nc1nc2cc(Oc3ccc(NC(=O)Nc4cccc(SC)c4)cc3)ccc2[nH]1.Cl [GW697999]	35%	0%	10%	0%	0%	36%	24%	12%	26%	2%	0%	0%	0%	16%	16%	0%	50%	99.9%	43%	0%
COC(=O)Nc1nc2ccc(Oc3ccc(NC(=O)Nc4cc(C(F)(F)F)ccc4F)cc3)cc2[nH]1.Cl [GW654607]	72%	36%	17%	0%	0%	21%	6%	3%	0%	69%	0%	55%	16%	0%	65%	7%	0%	100%	0%	0%
CN1CCN(Cc2ccc(NC(=O)Nc3ccc(N(C)c4ccnc(Nc5ccc(CS(C)(=O)=O)cc5)n4)cc3)cc2)CC1.Cl [GW827654]	29%	22%	28%	0%	42%	44%	66%	15%	28%	61%	84%	99.9%	98.5%	92.7%	76%	88%	61%	100%	20%	37%
O=C(Nc1n[nH]c2cc(-c3cccs3)ccc12)C1CC1 [SB-731284]	57%	73%	0%	0%	40%	35%	9%	45%	0%	0%	22%	40%	0%	57%	33%	48%	39%	58%	0%	5%
COc1cccc(-c2nc(-c3ccccc3)[nH]c2-c2ccncc2)c1 [SB-610250]	33%	35%	0%	0%	5%	48%	0%	46%	15%	23%	12%	17%	0%	30%	83%	90%	0%	0%	45%	0%
COc1cc(Nc2nccc(N3CCC(NS(=O)(=O)c4ccc(NC(C)=O)cc4)CC3)n2)cc(OC)c1OC [GSK1379825]	24%	14%	11%	0%	0%	74%	85%	44%	17%	20%	83%	96.3%	8%	44%	37%	31%	0%	90%	0%	0%
CCn1c(-c2nonc2N)nc2c(-c3ccccc3)ncc(OCCCN)c21.O=C(O)C(F)(F)F.O=C(O)C(F)(F)F [GSK260205]	32%	16%	3%	0%	0%	29%	0%	21%	14%	11%	71%	3%	0%	26%	85%	85%	0%	41%	100%	93.8%
COc1cccc(C2=C(Nc3cccc(O)c3)C(=O)NC2=O)c1 [SB-390771]	2%	18%	40%	0%	3%	29%	9%	38%	10%	9%	0%	15%	94.2%	46%	50%	28%	0%	15%	0%	1%
O=C(O)C(F)(F)F.O=c1[nH]ccc2nc(N[C@@H]3CCNC3)nc(Nc3ccc4c(c3)S(=O)(=O)CC4)c12 [GSK2181306]	87%	60%	61%	40%	58%	98.4%	0%	15%	30%	89%	98%	98.4%	100%	83%	54%	78%	0%	73%	51%	80%
O=C(O)C(F)(F)F.O=c1[nH]ccc2nc(N[C@@H]3CCNC3)nc(Nc3cc(Cl)cc(Cl)c3)c12 [GSK2188764]	72%	44%	29%	5%	36%	90.1%	1%	17%	17%	93.5%	98%	92.2%	100%	36%	7%	25%	2%	73%	42%	59%
Cc1ccc(NC(=O)c2ccc(Cl)c(Cl)c2)cc1-c1ccc(C(=O)Nc2ccncc2)cc1 [GSK1398460]	0%	10%	24%	0%	0%	0%	3%	7%	10%	9%	0%	0%	0%	11%	4%	0%	9%	100%	0%	3%
O=C(Nc1c(F)cccc1F)c1cc(C(=O)c2ccccc2F)c[nH]1 [GSK1326180]	0%	0%	0%	5%	17%	0%	7%	0%	0%	3%	0%	0%	0%	4%	17%	0%	0%	9%	0%	0%
Cn1cc(-c2ccc3c(c2)CCN3C(=O)Cc2cc(F)cc(C(F)(F)F)c2)c2c(N)ncnc21 [GSK2635225]	0%	0%	75%	0%	31%	8%	0%	0%	5%	9%	3%	10%	0%	0%	13%	0%	16%	100%	0%	4%
Cc1ccc(-c2ccc3occ(-c4ccc(S(C)=O)cc4)c3c2)nn1 (stereo not shown)	0%	0%	0%	0%	0%	0%	0%	5%	0%	0%	0%	0%	0%	0%	0%	0%	0%	0%	13%	0%
COc1ccc(C)c(Nc2ccnc(Nc3ccc(-c4cnc[nH]4)cc3)n2)c1.Cl [GW784041]	0%	0%	0%	0%	0%	0%	35%	0%	18%	100%	76%	14%	0%	14%	0%	0%	0%	70%	12%	0%
CN(c1ccc2c(c1)nc(NCc1ccccc1)n2C)c1ccnc(Nc2ccc(CS(C)(=O)=O)cc2)n1.Cl [GW811603]	0%	0%	0%	44%	10%	0%	0%	0%	0%	12%	0%	60%	99.2%	65%	40%	47%	80%	100%	0%	0%
CN(C)CCNS(=O)(=O)c1ccc(-c2ccnc3[nH]ccc23)cc1 [GSK977620]	85%	98.8%	2%	0%	0%	55%	45%	17%	54%	12%	0%	82%	56%	29%	17%	15%	0%	9%	29%	93%
O=C(Nc1n[nH]c2nc(-c3ccccc3)ccc12)C1CC1 [SB-708999]	94%	66%	37%	0%	0%	24%	10%	14%	4%	0%	0%	17%	51%	16%	6%	6%	0%	8%	6%	0%
COc1cccc(CC(=O)N2CCc3cc(-c4cn(C)c5ncnc(N)c45)ccc32)c1 [GSK2608899]	0%	60%	75%	13%	9%	0%	14%	0%	12%	8%	0%	0%	0%	4%	16%	3%	11%	100%	0%	10%

From paper PMC5540273 (PLoS ONE, 2017)
